A short description of assay [1]: ATG_CRE_CIS: Attagene CIS-FACTORIAL HepG2 Assay for human cAMP Responsive Element (CRE) binding protein 3 (AID 2282926). The settings on record: HepG2 CRE cis-reporter, Attagene multiplexed mRNA; actives raise or lower the signal. In a few lines:
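Liver-derived HepG2, transfected with a CRE-containing reporter panel, exposed 24 h; transcript levels sized and quantified by capillary electrophoresis of labelled amplicons; signal changes either way referenced to vehicle.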

The nature of assay [2]: ATG_CMV_CIS: Attagene CIS-FACTORIAL HepG2 Assay for human CMV (Internal Marker) (AID 2282928).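 Further: endpoint acts as a background internal control marker rather than a target.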 The settings on record: HepG2 CMV promoter reporter, transcription factor profiling; actives raise or lower the signal. In a few lines:
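Bidirectional fits against DMSO are applied to reporter mRNA, read by RT-PCR with capillary electrophoresis, from HepG2 cells exposed 24 h. The endpoint serves as an internal CMV background marker within the cis-factorial reporter panel.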

The target in assay [3] is Aryl hydrocarbon receptor (Homo sapiens) (UniProt P35869). Nature of the assay: ATG_Ahr_CIS: Attagene CIS-FACTORIAL HepG2 Assay for human Aryl Hydrocarbon Receptor (Ahr) (AID 2282930). The settings on record: HepG2 AhR cis-factorial reporter transcription; actives raise or lower the signal. In a few lines: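 Values derive from bidirectional fitting against DMSO negative control. Underlying signal: cis-element reporter mRNA in transiently transfected HepG2, harvested 24 h post-dose and measured by RT-PCR plus capillary electrophoresis.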

A short description of assay [4]: ATG_AP_1_CIS: Attagene CIS-FACTORIAL HepG2 Assay for human Activator Protein 1 (AP-1) (AID 2282931). The settings on record: HepG2 Attagene cis-factorial AP-1 reporter mRNA; actives raise or lower the signal. An outline of the steps: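 We transfected HepG2 cells transiently with a set of cis-regulated reporter transcription units, dosed them for 24 h, and quantified reporter mRNA via RT-PCR and capillary electrophoresis, scoring gain or loss of signal relative to DMSO.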

Assay [5] can be described thus: ATG_AP_2_CIS: Attagene CIS-FACTORIAL HepG2 Assay for human Activator Protein 2 (AP-2) (AID 2282932). The settings on record: HepG2 AP-2 cis-reporter, Attagene transcription factor profiling; actives raise or lower the signal. In a few lines: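 Assay in transfected HepG2 with promoter-regulated reporters, 24 h incubation after dosing. Signal is reporter mRNA fluorescence (RT-PCR, capillary electrophoresis), analysed for both increases and decreases relative to DMSO controls.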

The target of assay [6] is Retinoic acid receptor alpha (Homo sapiens) (UniProt P10276). The assay can be described thus: ATG_DR5_RAR_CIS: Attagene CIS-FACTORIAL HepG2 Assay for human Retinoic Acid Receptor Alpha (RARE), DR5 submotif (AID 2282934).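 On AC50: reporter responds to endogenous RAR alpha beta and gamma in HepG2 not RARA alone.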 The settings on record: HepG2 Attagene cis-factorial RARE DR5 reporter, mRNA; actives raise or lower the signal. In a few lines:
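Endpoint fitted in both directions relative to DMSO as negative control. It reflects DR5 cis-element reporter mRNA induction in transiently transfected HepG2 cells, measured 24 h after dosing through RT-PCR and fluorescent capillary electrophoresis.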

The target of assay [7] is Transcription factor E2F1 (Homo sapiens) (UniProt Q01094). Nature of the assay: ATG_E2F_CIS: Attagene CIS-FACTORIAL HepG2 Assay for human E2F Transcription Factor 1 (AID 2282935). The settings on record: HepG2 Attagene cis-reporter, E2F reporter RNA transcripts; actives raise or lower the signal. An outline of the steps: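 In this cis-factorial format, endogenous factor activity drives transfected reporters in HepG2; transcripts collected at 24 h are quantified by fluorescence after RT-PCR and capillary separation.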

Assay [8] has as its target CCAAT/enhancer-binding protein beta (Homo sapiens) (UniProt P17676). Nature of the assay: ATG_C_EBP_CIS: Attagene CIS-FACTORIAL HepG2 Assay for human CCAAT/Enhancer Binding Protein (C/EBP) beta (AID 2282927). The settings on record: HepG2 Attagene cis-factorial transcription factor reporter; actives raise or lower the signal. In a few lines: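 Following a 24 h incubation with test chemical, transfected HepG2 cells yielded RNA whose reporter transcripts were quantified by RT-PCR and fluorescent capillary electrophoresis, with DMSO serving as baseline for bidirectional fitting.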

The nature of assay [9]: ATG_BRE_CIS: Attagene CIS-FACTORIAL HepG2 Assay for human Bone Morphogenetic Protein (BMP) Response Element (BRE) (AID 2282933). The settings on record: HepG2 BMP response element reporter, Attagene transcription factor profiling; actives raise or lower the signal. In a few lines:
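A HepG2 multiplex reporter system measured inducible reporter mRNA 24 h post-dosing. Detection: RT-PCR, 6-FAM primer extension, HpaI digestion, capillary electrophoresis. Activity fitted bidirectionally relative to DMSO.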

Assay [10] in a line: ATG_DR4_LXR_CIS: Attagene CIS-FACTORIAL HepG2 Assay for human Liver X Receptor (LXR), DR4 submotif (AID 2282929). The settings on record: HepG2 Attagene DR4 cis-reporter, mRNA transcription; actives raise or lower the signal. In a few lines:
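Transiently transfected HepG2 liver cells; cis-regulated reporters; 24 h dosing. RT-PCR plus CE read-out of reporter mRNA. DMSO baseline, bidirectional curve fitting.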

Activity calls are given as the source filed them. How the source made its calls: active means hit-call score of the fitted dose curve at least 0.9, where 1 is the maximum; inactive means score below 0.9.

Sequence of Transcription factor E2F1 (Homo sapiens) (Q01094 whole entry, looked up): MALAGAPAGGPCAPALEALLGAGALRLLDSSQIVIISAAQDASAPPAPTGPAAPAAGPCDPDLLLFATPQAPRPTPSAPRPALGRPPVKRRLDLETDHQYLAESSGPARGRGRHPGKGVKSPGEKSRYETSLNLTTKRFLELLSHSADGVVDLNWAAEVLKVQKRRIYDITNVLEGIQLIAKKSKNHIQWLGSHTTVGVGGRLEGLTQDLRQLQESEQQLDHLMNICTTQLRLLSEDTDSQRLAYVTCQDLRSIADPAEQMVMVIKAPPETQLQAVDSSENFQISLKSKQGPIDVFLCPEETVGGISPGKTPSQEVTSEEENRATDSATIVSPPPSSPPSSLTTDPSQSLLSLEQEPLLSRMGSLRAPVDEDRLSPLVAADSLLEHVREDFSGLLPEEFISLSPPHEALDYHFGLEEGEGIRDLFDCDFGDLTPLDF
Sequence of Aryl hydrocarbon receptor (Homo sapiens) (P35869 whole entry, looked up): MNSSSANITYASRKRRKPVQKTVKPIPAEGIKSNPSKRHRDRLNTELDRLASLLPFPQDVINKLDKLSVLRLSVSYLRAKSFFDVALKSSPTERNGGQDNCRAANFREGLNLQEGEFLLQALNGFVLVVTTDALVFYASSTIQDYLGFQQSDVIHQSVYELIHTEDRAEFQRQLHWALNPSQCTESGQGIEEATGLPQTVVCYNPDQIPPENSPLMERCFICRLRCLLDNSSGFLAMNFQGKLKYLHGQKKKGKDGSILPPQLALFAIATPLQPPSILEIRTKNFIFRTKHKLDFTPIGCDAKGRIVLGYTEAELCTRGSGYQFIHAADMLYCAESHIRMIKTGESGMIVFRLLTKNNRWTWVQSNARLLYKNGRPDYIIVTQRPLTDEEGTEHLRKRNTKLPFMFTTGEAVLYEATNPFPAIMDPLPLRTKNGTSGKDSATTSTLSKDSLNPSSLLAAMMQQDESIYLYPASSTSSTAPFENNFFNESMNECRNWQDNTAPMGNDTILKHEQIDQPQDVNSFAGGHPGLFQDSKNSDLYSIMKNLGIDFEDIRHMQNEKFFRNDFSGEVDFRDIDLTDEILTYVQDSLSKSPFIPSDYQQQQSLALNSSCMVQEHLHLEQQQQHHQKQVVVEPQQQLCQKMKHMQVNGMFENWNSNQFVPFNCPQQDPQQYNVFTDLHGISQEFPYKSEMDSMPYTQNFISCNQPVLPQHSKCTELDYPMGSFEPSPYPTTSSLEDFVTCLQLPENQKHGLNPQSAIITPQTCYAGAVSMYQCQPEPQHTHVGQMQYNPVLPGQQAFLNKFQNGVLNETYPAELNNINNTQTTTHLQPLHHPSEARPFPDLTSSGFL
Sequence of Retinoic acid receptor alpha (Homo sapiens) (P10276 whole entry, looked up): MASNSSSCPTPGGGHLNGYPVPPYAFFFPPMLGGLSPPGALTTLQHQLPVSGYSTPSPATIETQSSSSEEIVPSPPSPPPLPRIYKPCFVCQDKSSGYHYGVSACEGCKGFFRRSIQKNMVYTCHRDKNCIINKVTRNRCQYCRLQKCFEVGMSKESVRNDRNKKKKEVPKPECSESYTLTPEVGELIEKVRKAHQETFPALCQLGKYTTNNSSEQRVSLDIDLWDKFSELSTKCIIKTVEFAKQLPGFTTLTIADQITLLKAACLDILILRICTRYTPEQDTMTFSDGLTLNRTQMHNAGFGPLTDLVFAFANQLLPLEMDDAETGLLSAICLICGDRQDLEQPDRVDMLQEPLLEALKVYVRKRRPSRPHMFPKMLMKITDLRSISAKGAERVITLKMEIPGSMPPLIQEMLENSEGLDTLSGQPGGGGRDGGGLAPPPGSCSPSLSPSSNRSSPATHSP
Sequence of CCAAT/enhancer-binding protein beta (Homo sapiens) (P17676 whole entry, looked up): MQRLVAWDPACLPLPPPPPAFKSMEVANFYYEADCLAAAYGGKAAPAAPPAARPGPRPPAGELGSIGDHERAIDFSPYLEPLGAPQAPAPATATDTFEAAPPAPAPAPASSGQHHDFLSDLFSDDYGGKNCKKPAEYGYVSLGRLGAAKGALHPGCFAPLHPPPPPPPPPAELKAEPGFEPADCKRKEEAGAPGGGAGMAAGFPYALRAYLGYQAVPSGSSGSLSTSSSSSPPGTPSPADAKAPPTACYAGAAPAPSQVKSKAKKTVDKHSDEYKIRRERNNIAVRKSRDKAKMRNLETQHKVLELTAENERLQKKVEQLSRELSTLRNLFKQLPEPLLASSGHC

As for `CC(C)(C)c1ccc(N)cc1`, the call in assay [1], in assay [2], in [3], in assay [4], in assay [5] and in assay [6] was inactive. Further, the outcome in assay [7] was inactive.
As to `CCN(CC)c1ccc(C(=O)c2ccccc2C(=O)O)c(O)c1`, the result in assay [1], in [8], in [2], in assay [4], in [5] and in assay [9] was inactive. Also, the call in [6] was inactive.
As a reminder, the AC50 is the concentration at which the activity in the assay is half-maximal. In the case of `C=CCOc1c(Br)cc(Br)cc1Br`, the call in [1], in [10], in assay [3], in assay [4], in assay [9] and in [6] was inactive. Moreover, the outcome in [7] was inactive. Besides, the concentration at half-maximal activity (AC50) in [2] is 35.1 µM (active).
As to `COc1cc(NC(=O)CC(C)=O)c(OC)cc1Cl`, the result in assay [1], in assay [2], in [10], in assay [4], in [9] and in assay [6] was inactive. Also, the concentration at half-maximal activity (AC50) in assay [3] was 40.1 µM (active).
As for `O=Cc1ccc(CO)o1`, the call in assay [1], in assay [2], in assay [10], in assay [3], in [4] and in assay [5] was inactive. Besides, the result in assay [6] was inactive.
Regarding `COc1ccc(C(Cl)=C(c2ccc(OC)cc2)c2ccc(OC)cc2)cc1`, the call in [1], in assay [2], in assay [10], in [3], in [4] and in assay [5] was inactive. The molecule was classed as inactive in [9], in assay [6] and in assay [7].
`CC(=O)CC(N)=O`: the outcome in assay [1], in assay [2], in assay [10], in assay [4], in assay [5] and in [9] was inactive. Moreover, the molecule was classed as inactive in assay [6] and in [7].
As to `CCCCC(CC)COCC1CO1` (centres undefined), the result in assay [1], in [2], in [5], in assay [9], in assay [6] and in [7] was inactive.
For the molecule `Nc1ccc(-c2ccc(F)cc2)cc1`, the molecule was classed as inactive in assay [1], in [2], in assay [10], in assay [3], in assay [4] and in [5]. The molecule was classed as inactive in assay [9], in assay [6] and in assay [7].
For `CCC(C)OC(=O)c1ccc(O)cc1` (centres undefined), the molecule was classed as inactive in assay [1], in assay [10], in assay [3], in assay [4], in assay [5] and in assay [9]. Moreover, the outcome in [6] and in assay [7] was inactive. Moreover, the AC50 in [2] is 67.6 µM (active).
For the molecule `CCCOCCOCCOCCO`, the molecule was classed as inactive in assay [1], in assay [2], in assay [10], in assay [3], in assay [4] and in assay [5]. Further, the outcome in assay [6] and in assay [7] was inactive.
For the molecule `C(=CC=Nc1ccccc1)C=CNc1ccccc1`, the result in assay [1], in assay [2], in assay [10], in [6] and in assay [7] was inactive. In addition, the figures for the AC50 in assay [3] and in assay [4] were 10.1 µM (active) and 100 µM (active), respectively.
For `c1ccc2c(c1)ccc1ncccc12`, the result in assay [1], in assay [10], in [4] and in assay [7] was inactive. For the same molecule, the AC50 was 19.2 µM (active) in [2]; 7.77 µM (active) in [3]; 178 µM (active) in assay [5]; 76.4 µM (active) in assay [9]; 58 µM (active) in [6].
With `OC1OCCOC1O` (centres undefined), the result in [1], in assay [2], in assay [10], in [3], in [4] and in assay [5] was inactive. The result in assay [9], in [6] and in assay [7] was inactive.
For the molecule `O=C1c2cccc(O)c2C(=O)c2c(O)cc(CO)cc21`, the result in assay [1], in assay [10], in assay [3], in assay [5], in assay [9] and in assay [6] was inactive. Besides, the molecule was classed as inactive in assay [7]. Moreover, the figures for the AC50 in [2] and in assay [4] were 11.3 µM (active) and 32.5 µM (active), respectively.
As to `CCCCCCCCCCCCCCCCCC#N`, the molecule was classed as inactive in [1], in assay [2], in assay [3], in assay [4], in assay [5] and in [9]. In addition, the call in assay [6] and in assay [7] was inactive.
`N[C@H]1C(O)O[C@H](CO)[C@H](O)[C@@H]1O` (some centres undefined): the molecule was called inactive in assay [1], in assay [2], in [10], in assay [3], in [5] and in assay [9]. The molecule was classed as inactive in assay [6] and in assay [7].
Turning to `Cc1cc(=O)n(-c2ccccc2)n1C`, the call in assay [1], in assay [2], in assay [10], in assay [3], in assay [4] and in [5] was inactive. Also, the molecule was called inactive in assay [9] and in [6].
Regarding `Nc1ccc(Oc2ccc(N)c(N)c2)cc1`, the molecule was classed as inactive in assay [1], in assay [10], in [3], in [5], in [9] and in [6]. In addition, the result in assay [7] was inactive. Further, the AC50 in assay [2] is 85.5 µM (active).
Consider `COC(=O)c1ccccc1OC`, for which the molecule was called inactive in assay [1], in assay [8], in [2], in assay [4], in assay [5] and in assay [9]. In addition, the result in [6] and in [7] was inactive.

Values taken from PubChem BioAssay (EPA / NIEHS).
